CYP2C9 activ – CYP2C9 (human) activation; P11712; recombinant CYP2C9, luciferin-H conversion, luminescence; stronger effect = higher value; factor 1 = untreated enzyme, 0 = blocked; activation factor at 5 µM; actives 1.4% (n = 96,000);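 active = activation factor of 2 or more for CYP2C9 at a 5 µM dose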;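 note: 0 = sulfaphenazole-blocked wells and 1 = vehicle-only wells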
CYP2C19 activ – increases human CYP2C19 enzyme activity; 96,000 tested, under 10 active; recombinant CYP2C19, luciferin-H EGE luminescence; stronger effect = higher value; 0 = fully inhibited enzyme, 1 = untreated enzyme; AID 1025; P33261; activation factor at 5 µM;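 active = activation factor of at least 2 at 5 µM in the primary screen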;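 note: 0 = wells with 2.5 mM tranylcypromine and 1 = vehicle-only wells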
Target sequence (P33261 whole entry, looked up): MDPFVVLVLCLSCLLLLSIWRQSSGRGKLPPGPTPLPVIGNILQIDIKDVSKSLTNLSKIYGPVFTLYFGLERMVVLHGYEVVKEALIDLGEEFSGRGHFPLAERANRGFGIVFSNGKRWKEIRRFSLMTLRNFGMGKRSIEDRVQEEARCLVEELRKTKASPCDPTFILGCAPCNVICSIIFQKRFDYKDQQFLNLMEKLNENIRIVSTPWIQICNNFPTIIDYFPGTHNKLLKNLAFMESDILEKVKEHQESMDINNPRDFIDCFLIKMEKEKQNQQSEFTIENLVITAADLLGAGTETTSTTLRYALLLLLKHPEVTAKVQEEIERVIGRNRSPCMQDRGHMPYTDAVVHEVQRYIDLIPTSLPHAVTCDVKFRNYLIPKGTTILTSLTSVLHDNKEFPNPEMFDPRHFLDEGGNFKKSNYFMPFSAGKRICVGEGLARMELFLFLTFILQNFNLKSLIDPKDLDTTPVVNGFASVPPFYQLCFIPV
PostGolgi ctrl – growth of the yeast control strain, post-Golgi counter-screen; efflux-deficient yeast background strain, growth absorbance A615, 16 h; inhibition, % at 10 µM; actives 5% (n = 98,000)
CYP2C9 inhib – human CYP2C9 inhibition; actives 20% (n = 96,000); AID 777; inhibition, % at 5 µM; CYP2C9 Supersomes, luciferin-H conversion, luminescence;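 active = blocking of liver enzyme CYP2C9 beyond about 50% at 5 µM, limit read from the data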
PostGolgi yeast – growth inhibition of a yeast mutant, post-Golgi transport screen; post-Golgi transport phenotypic cell assay; inhibition, % at 10 µM; actives 0.9% (n = 98,000); AID 739;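 note: yeast cells grown in 1536-well plates; yeast grown about 18 h at 30C before absorbance read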
CYP2C19 inhib – human CYP2C19 inhibition; P33261; CYP2C19 Supersomes, luciferin-H EGE luminescence, 30 min; inhibition, % at 5 µM; actives 21% (n = 96,000); AID 778;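 active = CYP2C19 inhibition above a set limit at 5 µM in the primary screen, cut at about 50% in these data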;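 note: plate controls were negative control wells for no effect and 2.5 mM tranylcypromine positive control for full effect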
* marks the source's active call; other numbers are inactive results. Rows were chosen to be rich in hits. Some 32% of all compounds tested hit in one or more screens of this group. Cut-off read from the data, not from the text of the source, unless noted: active = inhibition above about 30%; inactive = the rest.

`CC(C)(C)c1[nH]nc2c1C(c1ccc(OC(=O)c3ccco3)cc1)C(C#N)=C(N)O2` (centres undefined) gave CYP2C9 activ 0.3, CYP2C19 activ 0.3, PostGolgi ctrl 18, CYP2C9 inhib 71*, PostGolgi yeast 2 and CYP2C19 inhib 65*.
Screening COC(=O)[C@@H](NC(=O)Nc1ccc(OC)cc1)C(C)C returned CYP2C9 activ 0.8, CYP2C19 activ 0.8, PostGolgi ctrl -3, CYP2C9 inhib 19, PostGolgi yeast 3 and CYP2C19 inhib 25.
COC(=O)C1=C(N)Oc2cc(C)n(CCN3CCOCC3)c(=O)c2C1c1cccnc1 (centres undefined) was read as CYP2C9 activ 0.7, CYP2C19 activ 0.3, PostGolgi ctrl 1, CYP2C9 inhib 30, PostGolgi yeast -8 and CYP2C19 inhib 71*.
Screening CCOc1ccc(-n2c(N)c(C(=O)NCc3ccco3)sc2=S)cc1 returned CYP2C9 activ 0.4, CYP2C19 activ 0.7, PostGolgi ctrl 8, CYP2C9 inhib 57*, PostGolgi yeast -2 and CYP2C19 inhib 25.
For COc1ccccc1C1CC(c2c(-c3ccccc3)c3cc(Cl)ccc3[nH]c2=O)=NN1S(C)(=O)=O (centres undefined) the results were CYP2C9 activ 0.4, CYP2C19 activ 0.7, PostGolgi ctrl 1, CYP2C9 inhib 60*, PostGolgi yeast -1 and CYP2C19 inhib 28.
For COC(=O)c1ccc(CSc2nnc(C)s2)cc1 the results were CYP2C9 activ 0.8, CYP2C19 activ 0.5, PostGolgi ctrl 14, CYP2C9 inhib 20, PostGolgi yeast 10 and CYP2C19 inhib 49.
`CCOC(=O)C1CCN(S(=O)(=O)c2cccc3nonc23)CC1` gave CYP2C9 activ 0.1, CYP2C19 activ 0.3, PostGolgi ctrl 8, CYP2C9 inhib 88*, PostGolgi yeast 15 and CYP2C19 inhib 72*.
`COc1ccc(-n2c(C)cc(C=O)c2C)cc1Cl` gave CYP2C9 activ 0.8, CYP2C19 activ 0.4, PostGolgi ctrl 1, CYP2C9 inhib 16, PostGolgi yeast 5 and CYP2C19 inhib 59*.
For COc1cc2nc(N3CCN(C(=O)C4CCCO4)CC3)nc(N)c2cc1OC (centres undefined) the results were CYP2C9 activ 0.4, CYP2C19 activ 0.7, PostGolgi ctrl -2, CYP2C9 inhib 60*, PostGolgi yeast 2 and CYP2C19 inhib 33.
CCCC(=O)Nc1c(C)n[nH]c1C was read as CYP2C9 activ 0.4, CYP2C19 activ 0.8, PostGolgi ctrl 3, CYP2C9 inhib 62*, PostGolgi yeast 3 and CYP2C19 inhib 23.
`Cc1cc2c(cc1C)CSC(c1ccccc1O)SC2` gave CYP2C9 activ 0.9, CYP2C19 activ 0.8, PostGolgi ctrl 31*, CYP2C9 inhib 14, PostGolgi yeast 1 and CYP2C19 inhib 18.
`COn1c(SC2CCCCC2)nc2ccccc2c1=O` gave CYP2C9 activ 0.2, CYP2C19 activ 0.2, PostGolgi ctrl 16, CYP2C9 inhib 82*, PostGolgi yeast 3 and CYP2C19 inhib 78*.
For COc1ccccc1NS(=O)(=O)c1cc(C)ccc1C the results were CYP2C9 activ 1.1, CYP2C19 activ 0.2, PostGolgi ctrl 22, CYP2C9 inhib -7, PostGolgi yeast -4 and CYP2C19 inhib 80*.
Screening Cc1cccc(-c2nnc(SCc3nc4ccccc4[nH]3)n2Cc2ccco2)c1 returned CYP2C9 activ 0.3, CYP2C19 activ 0.5, PostGolgi ctrl 26, CYP2C9 inhib 70*, PostGolgi yeast 1 and CYP2C19 inhib 54*.
CCn1c(C)nc2cc(C(=O)n3cc(C(=O)c4cc(F)ccc4O)cn3)ccc21 was read as CYP2C9 activ 1.4, CYP2C19 activ 0.9, CYP2C9 inhib -40 and CYP2C19 inhib 15.
COc1ccccc1NS(=O)(=O)c1ccc(C)c(C(=O)NCC2CCCO2)c1 (centres undefined) was read as CYP2C9 activ 1.6, CYP2C19 activ 0.6, PostGolgi ctrl 12, CYP2C9 inhib -58, PostGolgi yeast -1 and CYP2C19 inhib 42.
For CCOC(=O)c1cnn2c(N)c(C#N)nnc12 the results were CYP2C9 activ 1.2, CYP2C19 activ 1.2, PostGolgi ctrl 1, CYP2C9 inhib -19, PostGolgi yeast 12 and CYP2C19 inhib -20.
`O=C(CCn1c(=O)oc2ccccc21)Nc1nc2ccccc2s1` gave CYP2C9 activ 0.4, CYP2C19 activ 0.5, PostGolgi ctrl 26, CYP2C9 inhib 59*, PostGolgi yeast -4 and CYP2C19 inhib 52*.
Screening COc1cc(SC)ccc1C(=O)NCC1CCCO1 (centres undefined) returned CYP2C9 activ 1.1, CYP2C19 activ 0.4, PostGolgi ctrl 2, CYP2C9 inhib -6, PostGolgi yeast -1 and CYP2C19 inhib 60*.
`CNc1cc(-n2nc(C)cc2-c2ccccc2)ncn1` gave CYP2C9 activ 0.5, CYP2C19 activ 0.4, PostGolgi ctrl 0, CYP2C9 inhib 48, PostGolgi yeast -2 and CYP2C19 inhib 61*.
For COc1ccccc1NC(=O)CSc1nnc(C2CCCCC2)n1C the results were CYP2C9 activ 0.9, CYP2C19 activ 0.3, PostGolgi ctrl 3, CYP2C9 inhib 8, PostGolgi yeast -4 and CYP2C19 inhib 65*.
`c1ccc(CN2CCN(C3=Nc4cccc5cccc3c45)CC2)cc1` gave CYP2C9 activ 0.9, CYP2C19 activ 0.4, PostGolgi ctrl 16, CYP2C9 inhib 14, PostGolgi yeast 3 and CYP2C19 inhib 57*.
CCOC(=O)Cc1csc(SCC(=O)N2CCN(c3ccc(OC)cc3)CC2)n1 was read as CYP2C9 activ 0.5, CYP2C19 activ 0.8, PostGolgi ctrl -3, CYP2C9 inhib 45, PostGolgi yeast 0 and CYP2C19 inhib 16.
COc1ccccc1NC(=O)CSc1nc(O)cc(=O)[nH]1 was read as CYP2C9 activ 1.1, CYP2C19 activ 1.2, PostGolgi ctrl 6, CYP2C9 inhib -5, PostGolgi yeast 20 and CYP2C19 inhib -18.
For COc1ccc(C(=O)O/N=C/c2c(C(F)(F)F)nn(C)c2SCc2ccccc2Cl)cc1 the results were CYP2C9 activ 0.7, CYP2C19 activ 0.8, PostGolgi ctrl -3, CYP2C9 inhib 30, PostGolgi yeast 3 and CYP2C19 inhib 17.
CCN(CC(=O)NC(=O)NC1CCCCC1)Cc1nc2ccccc2c(=O)[nH]1 was read as CYP2C9 activ 0.7, CYP2C19 activ 0.7, PostGolgi ctrl 2, CYP2C9 inhib 33, PostGolgi yeast -5 and CYP2C19 inhib 27.
`Cc1cc(C)c(S(=O)(=O)N2CCCC(C(=O)NCCC3=CCCCC3)C2)c(C)c1` (centres undefined) gave CYP2C9 activ 1.7, CYP2C19 activ 1.1, PostGolgi ctrl 22, CYP2C9 inhib -68, PostGolgi yeast -4 and CYP2C19 inhib -6.
For Cc1cc([N+](=O)[O-])nn1CC(=O)NCc1cccs1 the results were CYP2C9 activ 1.1, CYP2C19 activ 0.8, PostGolgi ctrl 11, CYP2C9 inhib -14, PostGolgi yeast -2 and CYP2C19 inhib 20.
